PubChem BioAssay (NCATS)
Inconclusive results are not listed. Active and inactive are the calls of the source. Unless noted, the call rests on the fitted dose curve; in most records, active means well fitted curve in the direction sought with a large enough effect; inconclusive means small, poorly fitted or top-dose-only effect, or another doubt; inactive means no such curve, though single readings can be large; an effect the other way counts as inactive or inconclusive.

How the values were obtained:
[1] = target: Glutaminase kidney isoform, mitochondrial (Homo sapiens) (UniProt O94925); assay: qHTS for Inhibitors of Glutaminase (GLS): LOPAC Validation (AID 624146); further: potency means the concentration at half of the fitted maximal effect; nearly all actives have a fitted effect of over 60% in size
Outline: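 Read-out is an Amplex red fluorescence increase coupled through glutamate oxidase and HRP, measured before and after 30 min room-temperature incubation. hKGA is in 45 mM KH2PO4 (pH 8.2) with 0.02% Tween-20; glutamine added as 1mM solution.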

[2] = qHTS of Nrf2 Activators: LOPAC Validation (AID 624149)
Outline: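 AREc32_Fluc cells, 1000/well, OPTI-MEM + 5% FBS, o/n 37 deg C 5% CO2; compound pin-transfer, 24 hr 37 deg C; Steady-Glo 30 min RT, luminescence read.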

[3] = target: Arylsulfatase A (Homo sapiens) (UniProt P15289); assay: qHTS screen for enhancers of Arylsulfatase A (ASA1): LOPAC Validation Assay (AID 720538)
Outline: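 Enhancer assay in patient-derived MLD fibroblasts carrying ASA-I179S: 48 h compound exposure at 37 C, then 14 h room-temperature pNCS turnover (0.5 mM final) in lysis buffer. Read by fluorescence at 525/598 nm after NaOH stop.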

[4] = qHTS for Activators of Parkin Expression: LOPAC Validation Assay (NLuc Reporter) (AID 720572)
Outline: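 Cells harboring the Parkin-promoter coincidence reporter were treated for 24 h at seven concentrations. NLuc output was measured sequentially after the FLuc channel and scaled between DMSO and positive control values.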

[5] = qHTS for Activators of Parkin Expression: LOPAC Validation Assay (FLuc Reporter) (AID 720573)
Outline: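 FLuc signal from Parkin-promoter coincidence reporter neuronal cells, normalized to DMSO and positive control (100%). Cells (1,500/well) pre-incubated 24 h, then exposed to LOPAC compounds in 7-point dose response for 24 h at 37 C, 5% CO2.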

[6] = target: T1, Hexokinase-4 (Homo sapiens) + Glucokinase regulatory protein (Homo sapiens) (UniProt P35557+Q14397); assay: qHTS assay for inhibitors of recombinant human GCK-GKRP interaction: Diaphorase-coupled assay (AID 743205)
Outline: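 A kinetic fluorescence read (Ex 525/Em 590 nm, every minute for 30 minutes) tracked resorufin from a G6PDH-diaphorase coupled GCK reaction. It contained 10 nM GST-GCK, 10 nM FLAG-GKRP, 5 mM glucose, 0.4 mM ATP in Hepes pH 7.6. Normalized to with/without-enzyme DMSO controls.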

[7] = target: T1, Hexokinase-4 (Homo sapiens) + Glucokinase regulatory protein (Homo sapiens); assay: qHTS assay for inhibitors of recombinant human GCK-GKRP interaction: ADP-Glo assay (AID 743206)
Outline: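 Pin-transferred compounds meet a 15 nM GST-GCK/15 nM FLAG-GKRP/2 uM S6P mix (dispense concentrations). ATP is then added to 0.4 mM final with 5 mM glucose, and the reaction runs 60 min at room temperature. ADP is quantified luminescently.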

[8] = target: T1, Hexokinase-4 (Homo sapiens) + Glucokinase regulatory protein (Homo sapiens); assay: qHTS assay for inhibitors of recombinant human GCK-GKRP interaction: HTRF assay (AID 743207)
Outline: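 After 60 min equilibration at room temperature with anti-FLAG XL665 and anti-GST antibodies, FRET ratio (665/615 nm, excitation 320 nm) was read. Proteins: GST-GCK and FLAG-GKRP, each 5 nM, plus 2 uM S6P, pH 7.1 buffer; GCK-free wells define minimum signal.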

[9] = Natriuretic polypeptide receptor (hNpr1) antagonism - Pilot counterscreen GloSensor control cell line (AID 1347045; calls by dose curve)
Outline: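 HEK293 cGMP-sensor cells; 2% GloSensor reagent 2 h RT; LOPAC compounds in 1:5 titrations 30-50 min; 50 uM SNP 20 min; luminescence pre-read and post-read.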

[10] = target: Atrial natriuretic peptide receptor 1 (Homo sapiens) (UniProt P16066); assay: Natriuretic polypeptide receptor (hNpr1) antagonism - Pilot screen (AID 1347049; calls by dose curve;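 further: HEK293 cells with hNpr1 and GloSensor cGMP luciferase stimulated by 0.1 nM hNppA; agonist-evoked cGMP luminescence read 20 min after hNppA addition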)
Outline: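 Cells expressing receptor plus cGMP biosensor are seeded and incubated overnight at 37C, then loaded with GloSensor reagent (2% final) at room temperature for 2 h. Library compounds go on for 30 min. A pre-read precedes agonist (hNppA, 0.1 nM final) and a 20-min readout.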

[11] = target: Atrial natriuretic peptide receptor 2 (Homo sapiens) (UniProt P20594); assay: Natriuretic polypeptide receptor (hNpr2) antagonism - Pilot subtype selectivity assay (AID 1347050; calls by dose curve)
Outline: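 Read-out: GloSensor luminescence (CCD imager), baseline vs post-stimulation. HEK293 cells expressing hNpr2; compounds pre-incubated 30-50 min at ambient temperature; hNppC 1 nM final, 20 min.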

[12] = target: T2, Tyrosine-protein phosphatase non-receptor type substrate 1 (Homo sapiens) + Leukocyte surface antigen CD47 (Homo sapiens) (UniProt P78324+Q08722); assay: CD47-SIRPalpha protein protein interaction - LANCE assay qHTS validation (AID 1347057; active means well fitted curve in the direction sought with a large enough effect in the signal ratio, with a control signal flat, not every such curve was filed as active; the % refers to the signal ratio)
Outline: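 Inhibition of soluble CD47/SIRPalpha ectodomain association by titrated compounds, measured as 665/615 nm time-resolved FRET ratio after sequential 30 min room-temperature incubations.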

[13] = target: T2, Tyrosine-protein phosphatase non-receptor type substrate 1 (Homo sapiens) + Leukocyte surface antigen CD47 (Homo sapiens); assay: CD47-SIRPalpha protein protein interaction - HTRF assay qHTS validation (AID 1347058; active means well fitted curve in the direction sought with a large enough effect in the signal ratio, not every such curve was filed as active; the % refers to the signal ratio)
Outline: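 Soluble extracellular domains (6His-CD47, Avi-tag-biotinylated SIRPalpha) in PBS pH 7.4 with 0.05% IGEPAL CA-630. Compounds were preincubated 30 min at RT with CD47 and anti-His-Eu, then SIRPalpha and SAV-XL665 were added. TR-FRET 665/615 ratio.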

[14] = target: T2, Tyrosine-protein phosphatase non-receptor type substrate 1 (Homo sapiens) + Leukocyte surface antigen CD47 (Homo sapiens); assay: CD47-SIRPalpha protein protein interaction - Alpha assay qHTS validation (AID 1347059);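 further: bead proximity luminescence from CD47 binding SIRPalpha after compound preincubation with SIRPalpha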
Outline: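 In PBS (pH 7.4) with 0.05% IGEPAL CA-630, compound is preincubated with biotin-Avi-SIRPalpha ectodomain before His-CD47 ectodomain and affinity beads are added. Light-protected room-temperature incubations; AlphaScreen readout.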

[15] = target: Parathyroid hormone/parathyroid hormone-related peptide receptor (Homo sapiens) (UniProt Q03431); assay: qHTS for PTHR1 Agonists: Optimization Screen against the NCGC LOPAC library (AID 1347079);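 further: GloSensor cAMP luminescence in HEK-293 GP2 cells expressing human PTHR1 with IBMX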
Outline: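 Signal increase flags agonism. GP2 cells, derived from HEK-293, express human PTHR1 and a GloSensor cAMP construct.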

[16] = target: N-terminal Xaa-Pro-Lys N-methyltransferase 1 (Homo sapiens) (UniProt Q9BV86); assay: qHTS Assay for Inhibitors of N-terminal methyltransferase 1 (NTMT1): LOPAC validation of the NTMT1 SAHH-coupled ThioGlo3 Assay (AID 1347143);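 further: SAH from peptide methylation measured as thiol fluorescence via SAHH coupling and ThioGlo3; potency means the concentration at half of the fitted maximal effect; nearly all actives have a fitted effect of over 70% in size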
Outline: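 In this qHTS pilot against the LOPAC set, 125nM NTMT1 met compounds tested at multiple concentrations, and fluorescence was normalized to background.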

[17] = qHTS to identify inhibitors of the type 1 interferon - major histocompatibility complex class I in skeletal muscle: primary screen against the NCATS LOPAC collection (AID 1347405);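 further: human myoblasts with HiBiT tag on endogenous HLA-B stimulated by IFN-beta; lytic HiBiT luminescence reporting HLA-B protein level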
Outline: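 HLA-B HiBiT myoblasts, IFN-b 4 ng/ml, dexamethasone-free medium; compounds 7-pt 1:4.3 titration, top 46 uM final; 24 h at 37 C; Nano-Glo HiBiT lytic reagent, 10 min RT, luminescence.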

[18] = Validation qHTS assay for inhibitors of Activation Induced Cytidine Deaminase (AID): UDG Counterscreen signal (AID 1347427)
Outline: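 Fluorescence at 560 nm excitation, 665 nm emission reports UDG signal after 250 mM NaOH (2x) addition and 30 min. Enzymes (AID 1 uM, UDG 2 U/mL, at 4/3x) preincubated 10 min with compound, then 4 h with 4x 250 nM DJC20/DJC23 substrate at room temperature.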

[19] = target: Single-stranded DNA cytosine deaminase (Homo sapiens) (UniProt Q9GZX7); assay: Validation qHTS assay for inhibitors of Activation Induced Cytidine Deaminase (AID): AID signal (AID 1347429)
Outline: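 AID+UDG coupled FRET deamination; cpds up to 114 uM final; DJC20/DJC23 substrate, 4 hr RT; NaOH stop, 30 min RT; read Ex 540/Em 590.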

[20] = target: Calcium and integrin-binding protein 1 (Homo sapiens) (UniProt Q99828); assay: Validation qHTS for Identification of Calcium Integrin Binding protein 1 (CIB1) Competitor (AID 1508618)
Outline: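 In this qHTS validation, the LOPAC set (up to 114 uM) was tested for blocking CIB1 binding to a fluorescein-tagged alphaIIb peptide, with FP detection at 480/540 nm.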

[21] = Primary qHTS for small molecule stabilizers of the endoplasmic reticulum resident proteome: Secreted ER Calcium Modulated Protein (SERCaMP) assay (AID 1508630)
Outline: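 The SH-SY5Y reporter protocol was run at 3 concentrations up to 38.3 uM (primary) or 11 concentrations (follow-up): 16 h compound, 100 nM thapsigargin for 4 h, then extracellular luciferase luminescence.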

Papain (Carica papaya) = Papain (Carica papaya) (UniProt P00784); assay: Primary qHTS assay for inhibitors of the protease papain (AID 1645873);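 further: papain turnover of Z-FR-AMC read as the AMC fluorescence gain over 10 min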
[22] = target: Catechol O-methyltransferase (Homo sapiens) (UniProt P21964); assay: Confirmatory Screen for Target Class Profiling of Small Molecule Inhibitors of Methyltransferases (AID 1745852); details: MTase-Glo luminescence, SAH detection, recombinant enzyme; measured here: COMT max response; stronger effect = lower value
[23] = target: Guanidinoacetate N-methyltransferase (Homo sapiens) (UniProt Q14353); assay: as above; details: activity change, negative = inhibition: at 57.3 µM (top of the series) unless noted
[24] = target: Nicotinamide N-methyltransferase (Homo sapiens) (UniProt P40261); assay: as above; details: MTase-Glo luminescence, SAH detection, recombinant enzyme; measured here: NNMT max response; stronger effect = lower value
[25] = target: Phenylethanolamine N-methyltransferase (Homo sapiens) (UniProt P11086); assay: as above; details: MTase-Glo luminescence, SAH detection, recombinant enzyme; measured here: PNMT max response; stronger effect = lower value
[26] = target: Metallo-beta-lactamase type 2 (Klebsiella pneumoniae) (UniProt C7C422); assay: qHTS to identify inhibitors of the New Delhi Metallo-beta-lactamase (NDM): assay validation screen against the NCATS LOPAC Collection (AID 1794843);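 further: nitrocefin turnover by NDM-1 measured as 485 nm absorbance at plateau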
Outline: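 Nitrocefin hydrolysis (50 uM substrate stock) by NDM-1, 2 nM final, was followed by 485 nm absorbance after compound preincubation; buffer was 50 mM HEPES pH 7.0, 1 uM ZnSO4, 0.01% Tween20.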

[27] = target: Glutathione peroxidase 1 (Homo sapiens) (UniProt P07203); assay: Primary qHTS Assay for Inhibitors of Recombinant Selenoprotein Glutathione Peroxidase 1 (GPX1) (AID 1845191); further: nearly all actives have a fitted effect of over 65% in size
Outline: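 GPX1 10 nM, GR 100 nM, GSH 1 mM, NADPH 0.5 mM, CHP 0.5 mM (final). 30-min cpd preincubation, RT. Ex340/Em450 read t=0, t=15 min.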

[28] = target: Phospholipid hydroperoxide glutathione peroxidase GPX4 (Homo sapiens) (UniProt P36969); assay: Primary qHTS Assay for Inhibitors of Recombinant Selenoprotein Glutathione Peroxidase 4 (GPX4) (AID 1845192); details: outcome: dose series up to 50 µM unless noted; further: nearly all actives have a fitted effect of over 65% in size
Outline: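 qHTS, GR-coupled: GPX4 200 nM + cpd 30 min RT → GSH 1 mM, NADPH 0.5 mM, GR 100 nM → CHP 0.5 mM start; fluor 340/450 at t0 and t15 min; no-enzyme wells as control.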

T1 sequence (P35557 whole entry, looked up): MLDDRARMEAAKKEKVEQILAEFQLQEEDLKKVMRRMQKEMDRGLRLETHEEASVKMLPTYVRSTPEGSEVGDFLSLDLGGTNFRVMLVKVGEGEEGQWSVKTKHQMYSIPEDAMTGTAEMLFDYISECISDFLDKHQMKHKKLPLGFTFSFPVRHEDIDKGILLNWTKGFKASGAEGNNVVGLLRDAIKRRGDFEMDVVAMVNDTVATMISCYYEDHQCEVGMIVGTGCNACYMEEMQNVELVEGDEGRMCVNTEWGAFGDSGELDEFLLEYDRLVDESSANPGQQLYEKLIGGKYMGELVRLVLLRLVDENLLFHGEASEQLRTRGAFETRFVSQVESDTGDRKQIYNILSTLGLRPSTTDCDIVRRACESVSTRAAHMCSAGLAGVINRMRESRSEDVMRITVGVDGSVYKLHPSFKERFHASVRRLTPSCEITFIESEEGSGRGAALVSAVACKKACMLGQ
T1 sequence (Q14397 whole entry, looked up): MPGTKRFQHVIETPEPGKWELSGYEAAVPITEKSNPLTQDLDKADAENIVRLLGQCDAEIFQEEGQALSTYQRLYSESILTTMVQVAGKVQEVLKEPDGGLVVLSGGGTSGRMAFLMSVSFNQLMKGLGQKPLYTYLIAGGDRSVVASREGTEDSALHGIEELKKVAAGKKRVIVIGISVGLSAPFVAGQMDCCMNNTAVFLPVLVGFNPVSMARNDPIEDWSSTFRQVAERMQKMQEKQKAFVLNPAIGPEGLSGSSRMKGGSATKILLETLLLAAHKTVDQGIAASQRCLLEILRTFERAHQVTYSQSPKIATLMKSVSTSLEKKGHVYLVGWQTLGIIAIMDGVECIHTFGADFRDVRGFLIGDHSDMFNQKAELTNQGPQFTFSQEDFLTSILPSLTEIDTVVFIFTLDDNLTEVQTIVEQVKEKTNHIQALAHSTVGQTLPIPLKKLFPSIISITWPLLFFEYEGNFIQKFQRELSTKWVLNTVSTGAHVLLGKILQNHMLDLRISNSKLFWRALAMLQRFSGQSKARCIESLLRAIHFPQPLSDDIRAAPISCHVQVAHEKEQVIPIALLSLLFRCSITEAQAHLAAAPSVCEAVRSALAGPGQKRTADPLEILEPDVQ
T2 sequence (P78324 whole entry, looked up, the tested form may be a part): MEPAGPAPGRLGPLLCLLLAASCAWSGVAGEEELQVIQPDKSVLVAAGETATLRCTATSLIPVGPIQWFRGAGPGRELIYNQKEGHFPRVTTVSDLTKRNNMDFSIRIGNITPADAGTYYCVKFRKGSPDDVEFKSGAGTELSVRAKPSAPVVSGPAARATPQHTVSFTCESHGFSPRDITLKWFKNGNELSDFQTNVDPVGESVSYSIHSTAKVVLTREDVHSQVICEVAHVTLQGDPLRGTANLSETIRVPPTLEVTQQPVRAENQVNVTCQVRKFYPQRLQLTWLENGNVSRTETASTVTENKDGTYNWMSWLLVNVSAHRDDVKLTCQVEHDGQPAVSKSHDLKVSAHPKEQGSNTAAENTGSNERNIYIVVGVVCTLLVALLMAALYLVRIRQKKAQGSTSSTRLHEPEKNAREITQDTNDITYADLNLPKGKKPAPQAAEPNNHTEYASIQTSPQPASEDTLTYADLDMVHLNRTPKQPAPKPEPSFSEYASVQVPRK
T2 sequence (Q08722 whole entry, looked up, the tested form may be a part): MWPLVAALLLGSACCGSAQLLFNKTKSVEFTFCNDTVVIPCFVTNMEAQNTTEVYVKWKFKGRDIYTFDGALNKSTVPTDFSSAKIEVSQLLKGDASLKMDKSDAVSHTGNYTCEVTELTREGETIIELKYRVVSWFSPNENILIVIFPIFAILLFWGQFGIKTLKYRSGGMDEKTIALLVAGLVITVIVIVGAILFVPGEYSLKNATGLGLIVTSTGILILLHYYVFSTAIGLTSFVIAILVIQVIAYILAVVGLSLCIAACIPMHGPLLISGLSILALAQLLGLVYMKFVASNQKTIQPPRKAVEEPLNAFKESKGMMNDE
Parathyroid hormone/parathyroid hormone-related peptide receptor (Homo sapiens), sequence (Q03431 whole entry, looked up): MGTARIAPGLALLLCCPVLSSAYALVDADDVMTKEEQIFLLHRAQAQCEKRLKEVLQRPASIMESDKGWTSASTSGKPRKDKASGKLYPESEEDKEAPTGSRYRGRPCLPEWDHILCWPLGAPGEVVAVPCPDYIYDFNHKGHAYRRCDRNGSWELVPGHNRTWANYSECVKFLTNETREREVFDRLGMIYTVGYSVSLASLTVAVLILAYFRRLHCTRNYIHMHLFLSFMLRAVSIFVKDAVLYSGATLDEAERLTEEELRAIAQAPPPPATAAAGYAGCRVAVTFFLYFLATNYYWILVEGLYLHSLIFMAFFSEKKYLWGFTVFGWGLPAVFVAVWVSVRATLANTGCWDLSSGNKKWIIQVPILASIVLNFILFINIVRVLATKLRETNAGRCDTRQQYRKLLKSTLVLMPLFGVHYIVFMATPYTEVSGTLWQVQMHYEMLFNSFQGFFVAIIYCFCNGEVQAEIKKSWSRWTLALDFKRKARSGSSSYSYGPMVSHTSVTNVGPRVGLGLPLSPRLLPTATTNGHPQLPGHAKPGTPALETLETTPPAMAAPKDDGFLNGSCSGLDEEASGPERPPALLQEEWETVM
Phospholipid hydroperoxide glutathione peroxidase GPX4 (Homo sapiens), sequence (P36969 whole entry, looked up): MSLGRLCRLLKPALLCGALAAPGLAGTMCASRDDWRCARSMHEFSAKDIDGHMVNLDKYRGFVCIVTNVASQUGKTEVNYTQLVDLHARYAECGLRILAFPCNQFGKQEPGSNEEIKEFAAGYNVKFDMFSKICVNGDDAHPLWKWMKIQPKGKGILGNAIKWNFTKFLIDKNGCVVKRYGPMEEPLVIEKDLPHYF
N-terminal Xaa-Pro-Lys N-methyltransferase 1 (Homo sapiens), sequence (Q9BV86 whole entry, looked up): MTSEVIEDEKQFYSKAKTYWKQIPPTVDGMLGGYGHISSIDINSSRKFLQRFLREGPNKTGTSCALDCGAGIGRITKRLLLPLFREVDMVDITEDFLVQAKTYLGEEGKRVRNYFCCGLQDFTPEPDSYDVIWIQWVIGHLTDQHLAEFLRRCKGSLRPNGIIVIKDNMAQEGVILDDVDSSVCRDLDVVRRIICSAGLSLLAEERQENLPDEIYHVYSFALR
Atrial natriuretic peptide receptor 1 (Homo sapiens), sequence (P16066 whole entry, looked up): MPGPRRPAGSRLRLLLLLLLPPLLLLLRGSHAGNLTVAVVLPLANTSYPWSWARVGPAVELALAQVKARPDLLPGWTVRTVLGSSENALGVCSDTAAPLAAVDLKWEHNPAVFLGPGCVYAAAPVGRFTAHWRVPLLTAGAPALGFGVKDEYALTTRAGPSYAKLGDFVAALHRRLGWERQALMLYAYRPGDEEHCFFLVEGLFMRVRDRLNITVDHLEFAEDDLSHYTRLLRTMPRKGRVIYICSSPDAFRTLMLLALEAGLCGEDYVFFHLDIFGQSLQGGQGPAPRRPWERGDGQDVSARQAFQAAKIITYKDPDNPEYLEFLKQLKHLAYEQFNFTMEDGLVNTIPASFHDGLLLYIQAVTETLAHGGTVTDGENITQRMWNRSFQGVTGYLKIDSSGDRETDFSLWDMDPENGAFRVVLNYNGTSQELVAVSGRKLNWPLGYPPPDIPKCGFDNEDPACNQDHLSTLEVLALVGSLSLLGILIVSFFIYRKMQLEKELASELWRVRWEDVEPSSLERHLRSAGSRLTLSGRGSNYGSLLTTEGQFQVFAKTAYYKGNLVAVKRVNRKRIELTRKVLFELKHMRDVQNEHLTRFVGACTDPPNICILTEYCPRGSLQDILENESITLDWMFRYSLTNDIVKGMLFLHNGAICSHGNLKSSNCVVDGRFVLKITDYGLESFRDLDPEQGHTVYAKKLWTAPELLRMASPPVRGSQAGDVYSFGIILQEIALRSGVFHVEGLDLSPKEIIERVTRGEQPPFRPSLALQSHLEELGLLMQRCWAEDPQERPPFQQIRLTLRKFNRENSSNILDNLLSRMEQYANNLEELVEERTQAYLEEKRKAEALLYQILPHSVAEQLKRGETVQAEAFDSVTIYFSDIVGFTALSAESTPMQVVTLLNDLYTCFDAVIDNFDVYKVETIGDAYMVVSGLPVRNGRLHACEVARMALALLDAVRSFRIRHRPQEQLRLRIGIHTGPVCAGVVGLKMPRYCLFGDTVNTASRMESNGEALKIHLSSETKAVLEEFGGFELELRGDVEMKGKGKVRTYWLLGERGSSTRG
Nicotinamide N-methyltransferase (Homo sapiens), sequence (P40261 whole entry, looked up): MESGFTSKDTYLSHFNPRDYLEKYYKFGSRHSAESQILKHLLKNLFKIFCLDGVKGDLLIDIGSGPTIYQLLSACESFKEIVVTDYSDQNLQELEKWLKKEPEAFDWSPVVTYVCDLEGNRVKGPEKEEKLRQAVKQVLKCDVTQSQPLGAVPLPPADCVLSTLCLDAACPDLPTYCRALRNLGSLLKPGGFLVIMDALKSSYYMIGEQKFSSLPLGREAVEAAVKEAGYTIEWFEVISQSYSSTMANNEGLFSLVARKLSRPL
Glutathione peroxidase 1 (Homo sapiens), sequence (P07203 whole entry, looked up): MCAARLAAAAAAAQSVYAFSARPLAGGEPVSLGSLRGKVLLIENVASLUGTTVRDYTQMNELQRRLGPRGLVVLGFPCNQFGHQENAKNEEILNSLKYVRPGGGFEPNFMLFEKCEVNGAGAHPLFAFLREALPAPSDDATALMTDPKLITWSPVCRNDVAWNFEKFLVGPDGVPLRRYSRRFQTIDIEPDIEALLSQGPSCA
Phenylethanolamine N-methyltransferase (Homo sapiens), sequence (P11086 whole entry, looked up): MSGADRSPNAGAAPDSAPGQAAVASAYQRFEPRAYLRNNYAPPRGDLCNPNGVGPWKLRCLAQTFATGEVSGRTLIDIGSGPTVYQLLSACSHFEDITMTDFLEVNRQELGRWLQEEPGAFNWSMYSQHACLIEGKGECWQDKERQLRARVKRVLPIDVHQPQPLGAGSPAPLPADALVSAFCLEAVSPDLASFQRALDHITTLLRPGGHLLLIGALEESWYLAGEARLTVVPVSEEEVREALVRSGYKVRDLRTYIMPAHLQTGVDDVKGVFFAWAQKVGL
Single-stranded DNA cytosine deaminase (Homo sapiens), sequence (Q9GZX7 whole entry, looked up): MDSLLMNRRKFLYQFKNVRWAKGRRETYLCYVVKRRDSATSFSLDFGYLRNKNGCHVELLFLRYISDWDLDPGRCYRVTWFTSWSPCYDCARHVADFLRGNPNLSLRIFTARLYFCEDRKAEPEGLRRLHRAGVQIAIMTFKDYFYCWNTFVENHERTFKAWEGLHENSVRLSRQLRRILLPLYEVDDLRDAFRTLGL

Oc1cc2c(c(Cl)c1O)CCNCC2c1ccccc1 (centres undefined)
active: Potency [1] 1.12 µM | Potency [16] 39.8 µM
2.7%: activity change, negative = inhibition [23]
-10.3%: activity [24]
7.26%: activity [25]
72.9%: activity [22]
inactive: outcome [2] | Potency [3] | outcome [4] | Potency [5] | outcome [6] | outcome [7] | outcome [8] | Potency [9] | Potency [10] | Potency [11] | outcome [12] | outcome [13] | Potency [14] | outcome [15] | Potency [17] | outcome [18] | Potency [19] | outcome [20] | Potency [21] | Potency (Papain (Carica papaya)) | Potency [26] | Potency [27] | Potency [28]
